Data: PubChem BioAssay AID651568 (National Center for Advancing Translational Sciences (NCATS), 2012)
The campaign covered roughly 1,200 compounds. About 55 (5%) were called active. Roughly 15% stayed inconclusive and do not appear here. Calls follow the shape of the dose curve; as a rule, active = well fitted inhibition curve with a large enough effect; inconclusive = small, poorly fitted or top-dose-only effect; inactive = no such curve, though single readings can be large or run the other way. The list comes from a sample in which actives are over-represented; it also holds similar structures and randomly drawn compounds.

experiment: qHTS Assay to Find Inhibitors of Chronic Active B-Cell Receptor Signaling: Hit Validation in Renilla Reporter Assay; conditions: TMD8 IkB-Renilla luciferase reporter, NF-kB signaling; series mostly up to 57.5 µM; activity change, negative = inhibition: at the top concentration; also: nearly all actives have a fitted effect of over 70% in size
Description: Diffuse large B-cell lymphoma (DLBCL) is the most common category of non-Hodgkin lymphoma, with ~20,000 new cases per year in the United States. DLBCL should be regarded as a collection of different neoplasms. Microarray gene expression analysis has defined two principal types of DLBCL, named for their similarity to normal B cell stages or activation states: a germinal center B-cell (GCB) type, and an activated B-cell (ABC) type. In ABC-DLBCL, a constitutive high-level activity of the NF-kappaB family of transcription factors has been observed (1) and NF-kappaB target genes are more highly expressed in ABC primary tumors than in GCB tumors. Functional studies have shown a constitutive high-level activity of the IkappaB (inhibitor of kappa-B) kinase (IKK) complex. […] Further analysis of DLBCL primary tumors for NF-kappaB target gene expression imply that although CARD11 is required for constitutive IKK activity in all ABC-DLBCL lines, mutations in CARD11 may be the root cause of IKK activation only in lines or tumors with such mutations. In other words, CARD11 mutations may explain NF-kappaB activation in only 10% of ABC-DLBCL cases. […] This process has been termed 'chronic active BCR signaling' (CABS). The goal of this screen is to find small-molecule inhibitors of the CABS pathway found in ABC-DLBCL lines using a cell-based assay that measures IkappaBalpa stability, which has already been extensively validated in the OCI-Ly3 line (PubChem AID:445; REF: 4). […] Hits from the primary screen were tested in this orthogonal secondary assay. NIH Molecular Libraries Probe Production Network [MLPCN] NIH Chemical Genomics Center [NCGC] MLPCN Grant: R03 DA031086 PI Name: Dr. R. Eric Davis
The IkB-Photinus/Renilla reporter assay differs from the primary assay in that the reporters are constitutively expressed, and based on luciferases that are different from the click beetle luciferases and each other. These differences should help to eliminate artifactual sources of activity specific to the primary assay. This assay uses the Dual-Glo substrate from Promega; extensively validated in a 96-well format, it could be converted to a smaller-well format. All lines needed for the IkB-Photinus/Renilla assay have already been prepared and extensively validated
% is scaled to controls: 0 for no effect and ±100 for the full control effect; potency is read from the fitted curve at half-maximal effect.

Activity change, negative = inhibition, inactive:
N#CC1=C(N)Oc2cc(N)ccc2C1c1cccc(Br)c1 (stereo not drawn) -21.5%, COc1cc2c(cc1OC)-c1cc(NC3CCCCCC3)nc(=O)n1CC2 -5.21%, S=c1nn[nH]n1C12CC3CC(CC(C3)C1)C2 -6.62%, COc1ccc(/C=N/NC(=O)c2ccc3c(c2)NC(=O)C(C)(C)O3)cc1OC -5.68%, CN(C)/C=N/c1sc2c(c1C#N)CCCC2 0.366%, Cc1onc(-c2ccccc2)c1C(=O)Nc1cc(C(F)(F)F)ccc1N1CCOCC1 -17.3%, S=c1nc2ccccc2c2nc(-c3ccccc3Cl)[nH]n12 -27.4%, CC(=O)Nc1nc2ccc(-c3nc4ccccc4o3)cc2s1 -15.1%, COc1cc(OC)cc(C(=O)NCc2ccc3c(c2)CCN3C(=O)c2ccccc2)c1 2.99%, C/C(=N\NC(=O)c1c([N+](=O)[O-])c(C)nn1C)c1ccc(NC(=O)C2CCCC2)cc1 5.23%, COc1ccc(/C=N/NC(=O)CCn2cnc(-c3ccccc3)c2-c2ccccc2)cc1OC -24.2%, COc1ccc(-c2sc3cc(OC)c(OC)cc3c2C#CC(C)(C)O)cc1 6.22%, COc1cccc(N2CC(O)=C(c3nc4ccccc4s3)C2=N)c1 2.59%, Cn1c(=O)n(Cc2ccccc2Cl)c2ccccc21 7.35%, Cn1c(=O)[nH]c(=O)c2c1nc(SCC(N)=O)n2Cc1cccc(Br)c1 3.59%, CC[C@]12c3[nH]c4cc(CCC(=O)N(C)C)ccc4c3CCN1C(=O)[C@@H](CC(=O)NCCCN(C)C)C[C@@H]2C(=O)N1CCN(C(=O)c2ccco2)CC1 -12.6%, CCCc1nnc(NC(=S)Nc2ccccc2)s1 -2.24%, CCc1ccc(CCC(=O)Nc2ncc(Cc3ccccc3Cl)s2)o1 -12.8%, COc1ccc(C)cc1NS(=O)(=O)c1ccc(-c2cnc(C3CC3)o2)cc1 22.8%, CCOc1cc(/C=N\NC(N)=O)cc(Br)c1OC(C)C -6.49%, CCOc1ccc2c(c1)OC(c1ccc(OC)cc1)(C(F)(F)F)NC2=O (stereo not drawn) -4.62%, CCC(NC(=O)CCc1c(C)c2cc3c4c(oc3cc2oc1=O)CCCC4)C(=O)O (stereo not drawn) -10.2%, COc1ccc(S(=O)(=O)N2CCOCC2)cc1NC(=O)/C=C/c1ccc(F)cc1 2.91%, CCN(c1cccc(C)c1)S(=O)(=O)c1ccc(-c2cc(C)no2)s1 12%, CCOc1ccc(S(=O)(=O)NCc2ccccn2)cc1NC(=O)c1ccccc1F 5.11%, Cc1c(C(=O)Oc2cccc3cccnc23)oc2ccccc12 -6%, O=C(CSc1nc2ccccc2c(=O)n1-c1ccccc1F)NC1CC1 -9.62%, COc1ccc(C(=O)N2CCc3cc(OC)c(OC)cc3C2c2ccc(OC)c(OC)c2)cc1 (stereo not drawn) -0.384%, CCCn1nc(Oc2nc(N(C)C)nc(N(C)C)n2)ccc1=O -0.0736%, Cc1c(C(=O)N/N=C/c2ccc(Cl)cc2)[nH]c2ccc(Cl)cc12 -78.9%, Cc1ccc(NS(=O)(=O)c2ccc(-c3cnc(C4CC4)o3)cc2)c(C)c1 5.35%, CCc1ccc(/C=N/NC(=O)c2cc(C3CC3)nc3ccccc23)s1 -10.8%, O=C(CCl)Nc1cc(S(=O)(=O)N2CCCCCC2)ccc1Cl -87.8%, COc1cc(/C=N/N(C)c2ccccc2)ccc1O 7.62%, Cc1noc(C)c1CSc1ncnc2ccccc12 -12.4%, O=C(Nc1ncc(Cc2ccc(SC(F)F)cc2)s1)c1ccc(OC(F)F)cc1 -27.7%, COc1cc(OC)cc(C(=O)NCC(=O)Nc2ccc(-c3ccccc3)cc2)c1 -2.62%, CCn1c2ccccc2c2cc(NC(=O)c3cc(OC)cc(OC)c3)ccc21 2.33%, c1ccc(C2=Nn3c(nnc3-c3n[nH]c4c3CCC4)SC2)cc1 -11.8%, Cc1ccc(C(=O)c2cc([N+](=O)[O-])ccc2N2CCCCC2)cc1 0.979%, COc1ccc(OC)c(Nc2c3c(nc4ccccc24)CCC3)c1 -24.8%, CCOC(=O)c1c(C)n(C)c2ccc(OC)c(NC(=O)CN3CCN(C(=O)c4ccco4)CC3)c12 0.121%, CCC1=Nc2cc(C(=O)NCCCOC(C)C)ccc2Sc2ccc(C)cc21 -27.5%, CCOC(=O)CSC1=C(C#N)C(c2ccc(C)o2)CC(=O)N1 (stereo not drawn) -23.1%, CCOC(=O)C1=C(O)/C(=C/c2ccc(OCC(=O)O)c(OCC)c2)SC1=Nc1ccccc1 -13%, CC[C@@H](C)[C@H](NC(=O)CCc1c(C)c2cc3c4c(oc3c(C)c2oc1=O)CCCC4)C(=O)O -26.6%, Cc1cc(C)cc(N2CC(O)=C(c3nc4ccccc4c(=O)[nH]3)C2=N)c1 -4.94%, N#Cc1ccc(-c2cccs2)nc1SCc1cccnc1 -1.59%, COc1ccccc1-c1noc(CSc2nc(N)cc(=O)[nH]2)n1 -1.85%, CCOc1ccc(NC(=O)c2cc(OC)nc3ccccc23)cc1 -0.0858%

Potency, active:
N=C1SCC(=O)N1c1ncc(Cc2ccccc2Cl)s1 8.49 µM, O=[N+]([O-])c1ccc(Sc2nc3ccccc3o2)c([N+](=O)[O-])c1 3.01 µM, COc1ccc(C(=O)/C=C/c2ccc(OC)c(Cn3nnc4ccccc43)c2)cc1 9.53 µM, O=C(CCCN1C(=O)/C(=C/c2ccccc2OC(F)F)SC1=S)Nc1cccnc1 30.1 µM, COC(=O)[C@@H]1[C@@H](C#N)C2(c3ccccc3-c3ccccc32)N(c2ccc(Cl)cc2)N1C#N 4.78 µM, COc1ccc(C(=O)/C=C/c2ccc(O)cc2)c2c1CC(O)C(C)(C)O2 (stereo not drawn) 23.9 µM, S=c1[nH]nc(-c2ccco2)n1/N=C/C(Cl)=C/c1ccccc1 26.9 µM, O=C(CCl)Nc1cccc(S(=O)(=O)NC2=NCCCCC2)c1 19 µM, Cc1cc(Cl)n2c(nc3ccccc32)c1C#N 1.9 µM, Cc1cccc(-n2c3nc(=O)[nH]c(=O)c-3cc3cc([N+](=O)[O-])ccc32)c1 26.9 µM, CCCc1noc2c1C(c1ccoc1)C(C#N)=C(N)N2 (stereo not drawn) 23.9 µM, CC(C)N1C(=O)/C(=C\c2nc3ccccc3c(=O)[nH]2)c2ccccc21 23.9 µM, N=C1SCC(=O)N1c1ncc(Cc2cccc(Cl)c2)s1 3.01 µM
